The source of these data is ChEMBL document CHEMBL2218924, “A broad activity screen in support of a chemogenomic map for kinase signalling research and drug discovery” (Biochem J, 2013).

SMILES strings stand for the structures.

Assay [1] concerns the target Death-associated protein kinase 1 (Homo sapiens) (UniProt P53355). Conditions: at 1 µM.
The target is the same in assay [2]. Conditions: at 10 µM.
The target in assay [3] is T1, Serine/threonine-protein kinase DCLK2 (Homo sapiens) (UniProt Q8N568).
T1 sequence (whole entry): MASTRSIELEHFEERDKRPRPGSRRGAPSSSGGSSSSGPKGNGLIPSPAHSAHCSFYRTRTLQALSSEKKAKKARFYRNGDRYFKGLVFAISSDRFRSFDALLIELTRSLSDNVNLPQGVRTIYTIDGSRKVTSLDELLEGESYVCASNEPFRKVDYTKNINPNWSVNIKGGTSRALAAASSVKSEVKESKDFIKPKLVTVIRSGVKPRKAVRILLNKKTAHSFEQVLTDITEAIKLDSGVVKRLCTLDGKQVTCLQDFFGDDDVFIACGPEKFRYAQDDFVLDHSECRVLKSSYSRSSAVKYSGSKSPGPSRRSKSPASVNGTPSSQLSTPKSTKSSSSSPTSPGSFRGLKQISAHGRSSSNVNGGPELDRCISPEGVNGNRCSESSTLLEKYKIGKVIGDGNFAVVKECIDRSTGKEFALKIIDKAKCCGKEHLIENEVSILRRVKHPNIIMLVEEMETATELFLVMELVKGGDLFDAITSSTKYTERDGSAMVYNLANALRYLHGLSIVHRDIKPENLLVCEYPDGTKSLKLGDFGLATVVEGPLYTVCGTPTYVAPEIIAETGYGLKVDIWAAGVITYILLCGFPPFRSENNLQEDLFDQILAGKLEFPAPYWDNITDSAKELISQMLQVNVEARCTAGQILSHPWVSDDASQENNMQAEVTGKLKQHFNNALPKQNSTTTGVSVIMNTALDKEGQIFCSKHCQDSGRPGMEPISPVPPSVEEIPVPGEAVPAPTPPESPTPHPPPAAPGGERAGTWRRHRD
Conditions: at 1 µM.

In assay [4] the target is T1, Serine/threonine-protein kinase DCLK2 (Homo sapiens). Conditions: at 10 µM.
Assay [5] addresses T2, Discoidin domain-containing receptor 2 (Homo sapiens) (UniProt Q16832).
T2 sequence (whole entry): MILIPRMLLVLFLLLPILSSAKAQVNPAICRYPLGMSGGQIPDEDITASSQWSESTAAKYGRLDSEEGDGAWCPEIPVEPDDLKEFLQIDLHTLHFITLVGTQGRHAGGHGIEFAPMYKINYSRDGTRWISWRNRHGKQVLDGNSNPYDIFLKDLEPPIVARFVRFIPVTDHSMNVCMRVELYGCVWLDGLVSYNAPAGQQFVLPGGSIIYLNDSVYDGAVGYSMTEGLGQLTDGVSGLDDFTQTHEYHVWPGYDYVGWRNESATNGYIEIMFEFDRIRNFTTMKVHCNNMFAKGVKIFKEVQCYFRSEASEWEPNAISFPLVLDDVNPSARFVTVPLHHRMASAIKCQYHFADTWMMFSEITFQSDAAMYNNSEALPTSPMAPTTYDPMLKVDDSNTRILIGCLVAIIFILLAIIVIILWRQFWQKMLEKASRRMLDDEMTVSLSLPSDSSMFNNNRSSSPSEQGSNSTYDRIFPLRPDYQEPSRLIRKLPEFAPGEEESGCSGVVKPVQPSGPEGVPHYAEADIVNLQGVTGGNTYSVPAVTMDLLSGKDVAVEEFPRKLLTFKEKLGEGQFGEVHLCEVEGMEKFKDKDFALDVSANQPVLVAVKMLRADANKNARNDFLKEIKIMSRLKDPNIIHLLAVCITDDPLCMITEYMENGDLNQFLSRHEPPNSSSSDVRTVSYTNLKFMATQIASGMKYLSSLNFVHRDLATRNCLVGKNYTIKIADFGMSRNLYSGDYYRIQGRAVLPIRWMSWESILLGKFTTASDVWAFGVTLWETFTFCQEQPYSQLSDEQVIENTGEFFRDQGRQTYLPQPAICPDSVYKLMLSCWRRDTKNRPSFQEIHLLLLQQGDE
Conditions: at 10 µM.

Assay [6] deals with T3, Myotonin-protein kinase (Homo sapiens) (UniProt Q09013).
T3 sequence (whole entry): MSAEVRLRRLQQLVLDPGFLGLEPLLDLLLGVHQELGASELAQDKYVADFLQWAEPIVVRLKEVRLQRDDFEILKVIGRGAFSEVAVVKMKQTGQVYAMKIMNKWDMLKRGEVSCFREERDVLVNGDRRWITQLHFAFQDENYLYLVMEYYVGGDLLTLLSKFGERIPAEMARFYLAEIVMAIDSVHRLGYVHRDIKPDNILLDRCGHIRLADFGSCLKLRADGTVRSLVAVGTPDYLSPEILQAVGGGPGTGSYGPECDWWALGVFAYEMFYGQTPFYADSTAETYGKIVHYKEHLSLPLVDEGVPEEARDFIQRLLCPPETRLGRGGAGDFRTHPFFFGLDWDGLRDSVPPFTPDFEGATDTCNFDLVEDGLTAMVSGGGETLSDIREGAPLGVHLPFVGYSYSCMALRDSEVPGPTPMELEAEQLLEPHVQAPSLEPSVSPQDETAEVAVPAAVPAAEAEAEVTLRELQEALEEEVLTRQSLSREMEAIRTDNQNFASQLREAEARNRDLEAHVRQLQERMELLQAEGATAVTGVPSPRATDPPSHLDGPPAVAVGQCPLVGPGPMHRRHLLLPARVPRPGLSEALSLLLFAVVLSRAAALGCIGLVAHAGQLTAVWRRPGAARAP
Conditions: at 10 µM.

The target in assay [7] is T4, Serine/threonine-protein kinase 17A (Homo sapiens) (UniProt Q9UEE5).
T4 sequence (whole entry): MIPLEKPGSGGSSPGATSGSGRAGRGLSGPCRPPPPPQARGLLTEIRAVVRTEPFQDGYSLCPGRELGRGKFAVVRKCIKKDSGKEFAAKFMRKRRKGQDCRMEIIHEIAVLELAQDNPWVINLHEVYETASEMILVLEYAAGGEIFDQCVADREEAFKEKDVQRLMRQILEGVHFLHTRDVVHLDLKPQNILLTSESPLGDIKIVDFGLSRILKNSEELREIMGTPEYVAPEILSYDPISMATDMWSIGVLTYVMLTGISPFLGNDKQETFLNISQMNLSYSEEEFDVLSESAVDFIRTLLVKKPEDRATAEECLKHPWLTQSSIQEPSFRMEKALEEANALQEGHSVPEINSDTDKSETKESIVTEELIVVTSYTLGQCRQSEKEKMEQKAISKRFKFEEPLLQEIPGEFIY
The conditions noted are these: at 1 µM.

For assay [8], the target named is T4, Serine/threonine-protein kinase 17A (Homo sapiens). Conditions: at 10 µM.
Assay [9] deals with T5, Dual specificity tyrosine-phosphorylation-regulated kinase 2 (Homo sapiens) (UniProt Q92630).
T5 sequence (whole entry): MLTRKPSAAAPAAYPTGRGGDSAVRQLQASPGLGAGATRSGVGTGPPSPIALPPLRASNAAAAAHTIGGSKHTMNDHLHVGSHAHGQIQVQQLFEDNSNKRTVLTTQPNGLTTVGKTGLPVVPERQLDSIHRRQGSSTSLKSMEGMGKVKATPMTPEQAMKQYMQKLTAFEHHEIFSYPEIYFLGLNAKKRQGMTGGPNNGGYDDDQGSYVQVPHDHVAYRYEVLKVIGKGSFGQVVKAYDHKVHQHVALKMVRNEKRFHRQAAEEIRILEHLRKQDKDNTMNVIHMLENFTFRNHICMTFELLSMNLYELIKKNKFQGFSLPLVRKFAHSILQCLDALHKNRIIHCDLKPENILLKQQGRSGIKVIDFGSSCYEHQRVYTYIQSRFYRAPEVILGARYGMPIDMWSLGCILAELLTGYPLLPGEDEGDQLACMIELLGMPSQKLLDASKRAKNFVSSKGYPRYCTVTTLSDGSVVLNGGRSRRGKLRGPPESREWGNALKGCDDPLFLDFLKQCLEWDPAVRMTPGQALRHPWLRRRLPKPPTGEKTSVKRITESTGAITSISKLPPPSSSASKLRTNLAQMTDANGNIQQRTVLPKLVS
Conditions: at 1 µM.

Assay [10] addresses T5, Dual specificity tyrosine-phosphorylation-regulated kinase 2 (Homo sapiens). Conditions: at 10 µM.
The target of assay [11] is T6, Ephrin type-A receptor 1 (Homo sapiens) (UniProt P21709).
T6 sequence (whole entry): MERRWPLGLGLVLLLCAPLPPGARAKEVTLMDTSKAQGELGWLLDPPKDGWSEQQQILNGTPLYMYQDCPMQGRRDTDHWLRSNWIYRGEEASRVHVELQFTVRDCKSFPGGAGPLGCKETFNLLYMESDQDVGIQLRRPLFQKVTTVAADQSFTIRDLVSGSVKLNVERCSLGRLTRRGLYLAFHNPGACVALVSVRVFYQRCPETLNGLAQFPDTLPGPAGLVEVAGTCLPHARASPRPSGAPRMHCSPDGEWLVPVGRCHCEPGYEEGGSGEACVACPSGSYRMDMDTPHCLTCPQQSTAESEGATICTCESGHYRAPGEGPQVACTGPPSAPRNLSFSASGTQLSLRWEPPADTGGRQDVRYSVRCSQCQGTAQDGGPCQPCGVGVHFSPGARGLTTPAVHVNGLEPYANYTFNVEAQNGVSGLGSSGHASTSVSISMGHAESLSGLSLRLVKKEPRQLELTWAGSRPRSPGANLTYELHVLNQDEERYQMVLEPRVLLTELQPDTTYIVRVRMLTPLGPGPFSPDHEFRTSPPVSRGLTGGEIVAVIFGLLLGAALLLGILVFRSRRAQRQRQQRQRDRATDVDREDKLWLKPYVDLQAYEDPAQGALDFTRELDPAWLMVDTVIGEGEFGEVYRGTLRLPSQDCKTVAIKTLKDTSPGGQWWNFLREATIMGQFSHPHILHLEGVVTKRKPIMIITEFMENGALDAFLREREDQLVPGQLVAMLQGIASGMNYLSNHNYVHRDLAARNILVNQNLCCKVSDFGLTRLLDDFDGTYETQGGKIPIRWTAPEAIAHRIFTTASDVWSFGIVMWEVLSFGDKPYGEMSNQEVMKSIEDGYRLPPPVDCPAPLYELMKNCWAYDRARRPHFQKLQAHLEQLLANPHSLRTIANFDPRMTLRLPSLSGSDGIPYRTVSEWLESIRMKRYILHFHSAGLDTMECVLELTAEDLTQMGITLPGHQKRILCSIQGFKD
The conditions noted are these: at 1 µM.

The target of assay [12] is T6, Ephrin type-A receptor 1 (Homo sapiens). Conditions: at 10 µM.
Assay [13] addresses Ephrin type-A receptor 2 (Homo sapiens) (UniProt P29317). The conditions noted are these: at 1 µM.
The target is the same in assay [14]. Conditions: at 10 µM.
The target in assay [15] is T7, Ephrin type-A receptor 3 (Homo sapiens) (UniProt P29320).
T7 sequence (whole entry): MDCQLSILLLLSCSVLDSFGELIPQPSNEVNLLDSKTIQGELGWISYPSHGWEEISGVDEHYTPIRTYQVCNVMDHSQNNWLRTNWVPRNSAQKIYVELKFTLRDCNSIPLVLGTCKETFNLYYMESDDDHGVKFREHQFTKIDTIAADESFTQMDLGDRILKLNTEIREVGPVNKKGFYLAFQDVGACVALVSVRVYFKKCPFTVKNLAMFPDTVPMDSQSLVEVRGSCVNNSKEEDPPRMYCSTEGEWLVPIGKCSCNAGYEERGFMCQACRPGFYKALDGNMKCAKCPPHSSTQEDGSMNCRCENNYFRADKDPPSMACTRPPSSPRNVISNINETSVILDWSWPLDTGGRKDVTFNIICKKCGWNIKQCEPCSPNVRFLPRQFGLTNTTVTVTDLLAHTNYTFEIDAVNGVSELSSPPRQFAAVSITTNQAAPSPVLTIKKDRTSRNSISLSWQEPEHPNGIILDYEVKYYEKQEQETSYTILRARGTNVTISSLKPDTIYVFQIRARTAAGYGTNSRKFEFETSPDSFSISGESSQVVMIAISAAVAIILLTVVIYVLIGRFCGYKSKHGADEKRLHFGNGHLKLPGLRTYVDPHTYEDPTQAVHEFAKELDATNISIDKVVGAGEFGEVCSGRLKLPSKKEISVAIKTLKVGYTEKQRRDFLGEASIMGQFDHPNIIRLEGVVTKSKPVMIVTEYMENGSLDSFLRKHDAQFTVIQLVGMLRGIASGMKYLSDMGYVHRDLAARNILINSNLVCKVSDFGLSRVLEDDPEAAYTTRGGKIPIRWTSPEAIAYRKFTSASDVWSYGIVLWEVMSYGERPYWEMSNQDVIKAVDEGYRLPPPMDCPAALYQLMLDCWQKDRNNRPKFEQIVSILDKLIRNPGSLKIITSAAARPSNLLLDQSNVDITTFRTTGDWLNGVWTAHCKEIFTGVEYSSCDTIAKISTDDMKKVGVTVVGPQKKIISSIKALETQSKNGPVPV
The conditions noted are these: at 1 µM.

Assay [16] addresses Death-associated protein kinase 2 (Homo sapiens) (UniProt Q9UIK4). Conditions: at 1 µM.
Assay [17] shares this target. Conditions: at 10 µM.
The target of assay [18] is T2, Discoidin domain-containing receptor 2 (Homo sapiens). Conditions: at 1 µM.
The target of assay [19] is T3, Myotonin-protein kinase (Homo sapiens). The conditions noted are these: at 1 µM.

Death-associated protein kinase 1 (Homo sapiens), sequence (P53355 whole entry, looked up): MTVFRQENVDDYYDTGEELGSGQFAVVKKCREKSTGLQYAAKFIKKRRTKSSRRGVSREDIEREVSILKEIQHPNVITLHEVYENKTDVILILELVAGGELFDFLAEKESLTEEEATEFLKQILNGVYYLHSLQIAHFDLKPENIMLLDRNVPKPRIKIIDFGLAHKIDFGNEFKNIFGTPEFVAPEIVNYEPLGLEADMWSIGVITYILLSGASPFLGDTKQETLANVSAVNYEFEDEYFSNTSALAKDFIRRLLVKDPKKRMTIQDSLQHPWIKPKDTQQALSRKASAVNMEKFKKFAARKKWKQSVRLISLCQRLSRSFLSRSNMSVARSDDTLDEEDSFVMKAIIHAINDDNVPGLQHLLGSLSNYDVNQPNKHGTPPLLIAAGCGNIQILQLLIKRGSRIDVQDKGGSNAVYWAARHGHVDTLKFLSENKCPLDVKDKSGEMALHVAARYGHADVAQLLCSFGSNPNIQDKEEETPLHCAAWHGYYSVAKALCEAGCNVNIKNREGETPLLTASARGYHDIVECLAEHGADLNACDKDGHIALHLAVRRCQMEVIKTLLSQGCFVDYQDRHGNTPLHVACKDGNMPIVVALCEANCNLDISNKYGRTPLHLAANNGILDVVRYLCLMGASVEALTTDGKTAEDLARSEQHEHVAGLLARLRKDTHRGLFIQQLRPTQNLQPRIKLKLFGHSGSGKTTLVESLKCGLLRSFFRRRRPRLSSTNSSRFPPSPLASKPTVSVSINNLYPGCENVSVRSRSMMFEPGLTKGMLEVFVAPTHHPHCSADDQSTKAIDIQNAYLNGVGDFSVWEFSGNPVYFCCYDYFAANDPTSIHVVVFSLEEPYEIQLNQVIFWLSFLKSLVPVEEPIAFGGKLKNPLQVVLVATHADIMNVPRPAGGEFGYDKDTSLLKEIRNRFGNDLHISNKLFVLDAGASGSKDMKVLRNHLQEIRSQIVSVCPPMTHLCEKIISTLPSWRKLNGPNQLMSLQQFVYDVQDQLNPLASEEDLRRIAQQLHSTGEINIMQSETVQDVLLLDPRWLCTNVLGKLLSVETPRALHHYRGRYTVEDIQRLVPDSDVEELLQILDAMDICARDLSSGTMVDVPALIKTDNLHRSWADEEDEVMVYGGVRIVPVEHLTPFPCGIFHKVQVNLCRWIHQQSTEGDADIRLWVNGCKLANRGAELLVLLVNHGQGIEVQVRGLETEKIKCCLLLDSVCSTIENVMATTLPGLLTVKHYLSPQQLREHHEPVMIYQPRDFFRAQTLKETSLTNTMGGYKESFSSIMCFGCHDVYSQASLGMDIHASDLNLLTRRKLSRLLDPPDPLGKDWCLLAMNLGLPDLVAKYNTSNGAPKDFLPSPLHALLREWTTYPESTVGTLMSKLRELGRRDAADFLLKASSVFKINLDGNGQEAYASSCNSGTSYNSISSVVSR
Ephrin type-A receptor 2 (Homo sapiens), sequence (P29317 whole entry): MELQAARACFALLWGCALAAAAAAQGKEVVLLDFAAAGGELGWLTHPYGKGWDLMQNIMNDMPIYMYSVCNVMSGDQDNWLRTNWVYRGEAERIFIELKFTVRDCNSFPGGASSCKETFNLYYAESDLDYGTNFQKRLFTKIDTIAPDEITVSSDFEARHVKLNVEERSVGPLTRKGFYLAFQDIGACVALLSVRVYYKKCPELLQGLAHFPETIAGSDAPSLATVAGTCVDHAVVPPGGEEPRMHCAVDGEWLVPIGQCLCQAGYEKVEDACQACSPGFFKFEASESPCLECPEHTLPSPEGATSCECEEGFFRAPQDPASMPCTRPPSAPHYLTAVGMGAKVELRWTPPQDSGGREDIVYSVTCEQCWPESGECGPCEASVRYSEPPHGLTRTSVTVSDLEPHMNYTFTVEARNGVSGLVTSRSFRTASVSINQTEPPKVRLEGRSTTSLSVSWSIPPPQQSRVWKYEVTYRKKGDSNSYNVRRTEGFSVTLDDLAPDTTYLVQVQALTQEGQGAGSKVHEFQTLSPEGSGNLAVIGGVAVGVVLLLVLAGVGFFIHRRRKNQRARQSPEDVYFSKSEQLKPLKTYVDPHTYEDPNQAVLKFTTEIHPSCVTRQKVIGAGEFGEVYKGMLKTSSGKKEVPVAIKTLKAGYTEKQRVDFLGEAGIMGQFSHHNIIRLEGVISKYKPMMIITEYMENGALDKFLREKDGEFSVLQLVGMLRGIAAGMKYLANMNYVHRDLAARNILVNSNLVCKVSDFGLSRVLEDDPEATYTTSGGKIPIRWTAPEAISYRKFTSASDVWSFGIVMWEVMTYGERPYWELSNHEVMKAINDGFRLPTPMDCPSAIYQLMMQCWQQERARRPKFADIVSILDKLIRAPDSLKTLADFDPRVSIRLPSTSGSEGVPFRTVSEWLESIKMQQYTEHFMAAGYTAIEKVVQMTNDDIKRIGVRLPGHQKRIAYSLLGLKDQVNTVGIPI
Death-associated protein kinase 2 (Homo sapiens), sequence (Q9UIK4 whole entry, looked up): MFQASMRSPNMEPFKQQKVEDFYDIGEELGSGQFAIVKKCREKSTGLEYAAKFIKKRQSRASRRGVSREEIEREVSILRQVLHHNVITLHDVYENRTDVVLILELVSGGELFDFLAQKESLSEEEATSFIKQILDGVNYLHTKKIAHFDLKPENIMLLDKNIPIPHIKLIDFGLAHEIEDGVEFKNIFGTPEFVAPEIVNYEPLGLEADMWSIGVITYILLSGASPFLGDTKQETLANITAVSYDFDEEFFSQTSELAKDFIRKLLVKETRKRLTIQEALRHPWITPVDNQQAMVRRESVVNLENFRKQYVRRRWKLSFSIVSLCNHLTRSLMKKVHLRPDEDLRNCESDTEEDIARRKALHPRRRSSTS

`c1cc(-c2cnn3cc(-c4ccc(OCCN5CCCCC5)cc4)cnc23)ccn1`: the residual activity (as a rule, the signal under treatment as a percentage of the control signal) worked out at 76% in assay [1]; 84% in [2]; 124% in assay [3]; 76% in assay [4]; 69% in assay [5]; 80% in assay [6]. Moreover, the residual activity in assay [7] was 19%; in assay [8], 7%; in assay [9], 52%; in [10], 7%; in [11] it was 17%; in [12], 1%. Further, the residual activity was 59% in assay [13], 8% in assay [14] and 58% in [15].
For `CC(C)(C)c1cc(C=C(C#N)C#N)cc(Br)c1O`, the residual activity came to 101% in [1]; 104% in [16]; 103% in assay [17]; 109% in assay [3]; 115% in assay [18]; 98% in assay [19]. The residual activity was 107% in assay [6]; 147% in assay [7]; 100% in [8]; 107% in assay [9]; 101% in assay [10]; 115% in assay [11]. Further, the residual activity in [12] is 130%; in [13], 107%; in assay [14] it was 104%; in [15], 122%.
